We go through 7 compounds from PubChem BioAssay (EPA / NIEHS).

Each structure is given as a SMILES string. Results filed as inconclusive are left out. Activity calls are given as the source filed them. The calls were made as follows, unless noted: active = hit-call score of the fitted dose curve at least 0.9, where 1 is the maximum; inactive = score below 0.9.

In experiment [1] the target is Myc proto-oncogene protein (Homo sapiens) (UniProt P01106). The experiment in a line: ATG_Myc_CIS: Attagene CIS-FACTORIAL HepG2 Assay for human Myelocytomatosis (Myc) Proto-Oncogene Transcription Factor (AID 2282990). The note with it: HepG2, Attagene cis-reporter transcription factor activity; actives raise or lower the signal. Summed up: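 After 24 h chemical treatment of HepG2 cells carrying multiplexed cis-regulated reporter constructs, reporter transcripts quantified by RT-PCR and capillary electrophoresis of fluorescent fragments. Gain or loss fitted against DMSO baseline.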
Chain of Myc proto-oncogene protein (Homo sapiens) (P01106 whole entry, looked up, the tested form may be a part): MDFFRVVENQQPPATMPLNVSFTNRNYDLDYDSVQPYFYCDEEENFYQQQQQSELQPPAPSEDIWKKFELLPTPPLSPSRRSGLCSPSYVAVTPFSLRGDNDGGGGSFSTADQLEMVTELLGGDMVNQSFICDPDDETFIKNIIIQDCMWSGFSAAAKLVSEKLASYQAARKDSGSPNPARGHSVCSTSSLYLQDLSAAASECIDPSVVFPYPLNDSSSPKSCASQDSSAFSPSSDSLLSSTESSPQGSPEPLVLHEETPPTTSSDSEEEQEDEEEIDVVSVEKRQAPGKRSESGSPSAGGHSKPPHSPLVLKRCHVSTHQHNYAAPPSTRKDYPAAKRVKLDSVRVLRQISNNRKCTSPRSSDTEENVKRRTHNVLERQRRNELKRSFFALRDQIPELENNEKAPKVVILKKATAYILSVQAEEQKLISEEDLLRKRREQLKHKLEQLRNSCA

Experiment [2] is described as follows: ATG_NF_kB_CIS: Attagene CIS-FACTORIAL HepG2 Assay for human Nuclear Factor Kappa B (NF-kB) (AID 2282991). The note with it: HepG2 Attagene cis-factorial NF-kB reporter mRNA; actives raise or lower the signal. The procedure, abridged: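 DMSO served as negative control and baseline for bidirectional curve fitting. Transiently transfected HepG2 cells were dosed for 24 h, then reporter transcripts were measured by RT-PCR with capillary electrophoresis detection.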

Experiment [3] in a line: ATG_NRF2_ARE_CIS: Attagene CIS-FACTORIAL HepG2 Assay for human Nuclear Factor Erythroid 2 Related Factor 2 (NFR2) response to Antioxidant Response Elements (ARE) (AID 2282992). The note with it: HepG2 Attagene ARE/NRF2 reporter, transcription factor activity; actives raise or lower the signal. Summed up: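 Fluorescence intensity of reporter-specific cDNA fragments, separated by capillary electrophoresis, reflects mRNA induction in transfected HepG2 cells at 24 h. Activity is fitted bidirectionally, DMSO serving as baseline.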

Experiment [4] is described as follows: ATG_Oct_MLP_CIS: Attagene CIS-FACTORIAL HepG2 Assay for human Octamer-Binding Transcription Factor (Oct) (AID 2282993). The note with it: HepG2 Attagene cis-factorial Oct reporter, mRNA; actives raise or lower the signal. The procedure, abridged:
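Cells of the HepG2 line express promoter-controlled reporter sequences whose mRNA levels, after 24 h treatment, are measured by RT-PCR and capillary electrophoresis. Increases and decreases are scored relative to DMSO.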

For experiment [5], the target named is human Peroxisome Proliferator-activated Receptor alpha (PPARa), PPARA (gene 5465) (UniProt Q07869). Briefly: ATG_PPARa_TRANS: Attagene TRANS-FACTORIAL HepG2 Assay for human Peroxisome Proliferator-activated Receptor alpha (PPARa) (AID 2283001; active = hit-call score of the fitted dose curve at least 0.9, where 1 is the maximum). Summed up: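 Transfected HepG2 cells treated with test chemical for 24 h. RNA isolated, reverse-transcribed with oligo(dT), PCR-amplified, FAM-labelled and HpaI-digested. Fragments sized by capillary electrophoresis; gain-of-signal fit relative to DMSO.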
Chain of human Peroxisome Proliferator-activated Receptor alpha (PPARa), PPARA (gene 5465) (Q07869 whole entry, looked up, the tested form may be a part): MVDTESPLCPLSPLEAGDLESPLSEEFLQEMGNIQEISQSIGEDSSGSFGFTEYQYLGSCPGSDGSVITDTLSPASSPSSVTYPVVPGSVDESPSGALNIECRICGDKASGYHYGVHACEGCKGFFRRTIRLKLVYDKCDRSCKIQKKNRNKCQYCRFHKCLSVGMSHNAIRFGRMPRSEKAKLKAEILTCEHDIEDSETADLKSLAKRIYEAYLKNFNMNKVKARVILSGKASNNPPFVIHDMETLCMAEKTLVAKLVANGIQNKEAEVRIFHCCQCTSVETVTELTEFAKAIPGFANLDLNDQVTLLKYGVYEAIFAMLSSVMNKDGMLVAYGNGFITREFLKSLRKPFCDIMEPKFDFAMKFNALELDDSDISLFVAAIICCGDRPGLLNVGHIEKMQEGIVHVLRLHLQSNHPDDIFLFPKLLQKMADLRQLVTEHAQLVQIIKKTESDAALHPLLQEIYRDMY

In experiment [6] the target is Retinoic acid receptor alpha (Homo sapiens) (UniProt P10276). Briefly: ATG_RARa_TRANS: Attagene TRANS-FACTORIAL HepG2 Assay for human Retinoic Acid Receptor alpha (RARa) (AID 2283005; active = hit-call score of the fitted dose curve at least 0.9, where 1 is the maximum). Summed up:
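Reporter transcripts, measured by RT-PCR with fluorescent labeling and capillary electrophoresis after 24 h dosing, reflect activity of an exogenous human RARa–GAL4 fusion in transiently transfected HepG2. Fitted for increase relative to DMSO.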

Experiment [7] concerns the target Peroxisome proliferator-activated receptor gamma (Homo sapiens) (UniProt P37231). The experiment in a line: ATG_PPARg_TRANS: Attagene TRANS-FACTORIAL HepG2 Assay for human Peroxisome Proliferator-activated Receptor-gamma (PPARg) (AID 2283007; active = hit-call score of the fitted dose curve at least 0.9, where 1 is the maximum). The procedure, abridged: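 Chimeric NR-Gal4 transactivation is measured in transiently transfected HepG2 cells by reporter mRNA induction at 24 h. Detection uses RT-PCR with fluorescent labelling and capillary electrophoresis; DMSO defines baseline.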

Experiment [8] deals with Nuclear receptor subfamily 1 group I member 2 (Homo sapiens) (UniProt O75469). Briefly: ATG_PXR_TRANS: Attagene TRANS-FACTORIAL HepG2 Assay for human Pregnane X Receptor (PXR) (AID 2283008; active = hit-call score of the fitted dose curve at least 0.9, where 1 is the maximum). Summed up: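 Transient HepG2 transfectants carrying multiplexed reporter transcription units; PXR activity read through a Gal4 chimera. 24 h exposure. RT-PCR/CE fluorescence; upward curve fit referenced to DMSO.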
Chain of Nuclear receptor subfamily 1 group I member 2 (Homo sapiens) (O75469 whole entry, looked up, the tested form may be a part): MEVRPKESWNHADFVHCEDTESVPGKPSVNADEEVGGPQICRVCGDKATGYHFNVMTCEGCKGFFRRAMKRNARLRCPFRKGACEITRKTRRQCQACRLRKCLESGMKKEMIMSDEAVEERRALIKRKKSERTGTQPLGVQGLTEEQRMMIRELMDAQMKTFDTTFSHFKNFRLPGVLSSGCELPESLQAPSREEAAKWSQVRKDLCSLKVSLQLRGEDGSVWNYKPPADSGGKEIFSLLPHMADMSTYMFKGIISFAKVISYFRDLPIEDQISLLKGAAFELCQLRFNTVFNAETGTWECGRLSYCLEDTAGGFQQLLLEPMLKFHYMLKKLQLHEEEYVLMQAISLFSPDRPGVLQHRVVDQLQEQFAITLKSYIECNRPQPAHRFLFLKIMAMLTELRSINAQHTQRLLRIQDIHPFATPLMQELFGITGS

The target of experiment [9] is human Retinoic Acid Receptor gamma (RARg), RARG (gene 5916) (UniProt P13631). The experiment in a line: ATG_RARg_TRANS: Attagene TRANS-FACTORIAL HepG2 Assay for human Retinoic Acid Receptor gamma (RARg) (AID 2283009; active = hit-call score of the fitted dose curve at least 0.9, where 1 is the maximum). Summed up: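 Readout: reporter transcript levels via RT-PCR, 6-FAM primer-extension labelling, HpaI digestion and capillary electrophoresis. Cells: HepG2 carrying transfected RARg-GAL4 chimera plus UAS reporter set. Dosing 24 h; DMSO negative control.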
Chain of human Retinoic Acid Receptor gamma (RARg), RARG (gene 5916) (P13631 whole entry, looked up, the tested form may be a part): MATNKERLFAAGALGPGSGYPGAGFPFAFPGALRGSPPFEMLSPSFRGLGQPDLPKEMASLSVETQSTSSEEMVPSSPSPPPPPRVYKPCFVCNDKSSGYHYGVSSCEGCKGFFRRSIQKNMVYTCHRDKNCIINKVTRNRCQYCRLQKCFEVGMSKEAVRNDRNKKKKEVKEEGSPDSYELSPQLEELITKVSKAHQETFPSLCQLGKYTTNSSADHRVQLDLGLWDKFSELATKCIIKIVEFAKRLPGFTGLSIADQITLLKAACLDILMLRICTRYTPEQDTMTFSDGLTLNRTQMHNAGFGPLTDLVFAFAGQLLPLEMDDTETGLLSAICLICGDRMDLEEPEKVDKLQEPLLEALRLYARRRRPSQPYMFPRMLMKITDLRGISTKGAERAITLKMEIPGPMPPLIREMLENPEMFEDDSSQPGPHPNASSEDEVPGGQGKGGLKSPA

The target of experiment [10] is Retinoic acid receptor RXR-alpha (Homo sapiens) (UniProt P19793). Briefly: ATG_RXRa_TRANS: Attagene TRANS-FACTORIAL HepG2 Assay for human Retinoid X Receptor alpha (RXRa) (AID 2283012; active = hit-call score of the fitted dose curve at least 0.9, where 1 is the maximum). Summed up:
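Read-out: fluorescent reporter-transcript fragments quantified by capillary electrophoresis after RT-PCR. Transiently transfected HepG2 cells carrying GAL4-UAS reporters and NR-GAL4 chimeras were exposed to chemical for 24 h; activity scored as increase over DMSO.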

Experiment [11] concerns the target Cellular tumor antigen p53 (Homo sapiens) (UniProt P04637). Briefly: ATG_p53_CIS: Attagene CIS-FACTORIAL HepG2 Assay for human p53 Transcription Factor (AID 2282994). The note with it: HepG2 p53 cis-element reporter, Attagene mRNA; actives raise or lower the signal. The procedure, abridged:
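Transiently transfected HepG2 (multiple cis reporter transcription units); exposure 24 h; reporter RNA via RT-PCR, 6-FAM extension, 2 h HpaI digest at 37 C, CE detection; DMSO baseline.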

For experiment [12], the target named is human RAR-related Orphan Receptor gamma (RORg), RORC (gene 6097) (UniProt P51449). The experiment in a line: ATG_RORg_TRANS: Attagene TRANS-FACTORIAL HepG2 Assay for human RAR-related Orphan Receptor gamma (RORg) (AID 2283011; active = hit-call score of the fitted dose curve at least 0.9, where 1 is the maximum). The procedure, abridged: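 Activity is scored as increase in GAL4-UAS reporter mRNA over DMSO, detected by fluorescent RT-PCR and capillary electrophoresis in HepG2 cells transiently expressing a RORg-Gal4 chimera, 24 h after dosing.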
Chain of human RAR-related Orphan Receptor gamma (RORg), RORC (gene 6097) (P51449 whole entry, looked up, the tested form may be a part): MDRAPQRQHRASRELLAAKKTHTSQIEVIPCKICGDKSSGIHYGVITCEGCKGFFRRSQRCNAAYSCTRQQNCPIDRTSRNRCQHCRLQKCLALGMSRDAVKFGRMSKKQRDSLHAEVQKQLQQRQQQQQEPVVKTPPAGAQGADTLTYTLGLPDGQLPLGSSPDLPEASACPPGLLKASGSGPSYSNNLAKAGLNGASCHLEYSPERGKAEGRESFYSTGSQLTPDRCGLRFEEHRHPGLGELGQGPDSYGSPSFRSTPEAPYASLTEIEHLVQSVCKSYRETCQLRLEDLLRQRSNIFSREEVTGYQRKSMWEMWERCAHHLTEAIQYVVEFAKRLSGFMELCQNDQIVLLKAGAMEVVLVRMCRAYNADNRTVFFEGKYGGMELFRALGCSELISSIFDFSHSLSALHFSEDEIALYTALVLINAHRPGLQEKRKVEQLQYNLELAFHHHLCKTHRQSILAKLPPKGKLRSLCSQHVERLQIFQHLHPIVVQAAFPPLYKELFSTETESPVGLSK

A short description of experiment [13]: BSK_3C_TissueFactor: BioMAP Diversity Plus: 3C Assay for Tissue Factor Biomarker Activity (AID 2282997). The note with it: BioMAP 3C HUVEC, tissue factor biomarker readout; actives raise or lower the signal. Summed up:
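Cells used were primary human umbilical vein endothelial cells. They were dosed with chemical, and after 24 h Tissue Factor was quantified by ELISA. Curves were fitted bidirectionally with DMSO as baseline.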

Experiment [14] is described as follows: BSK_3C_uPAR: BioMAP Diversity Plus: 3C Assay for Urokinase-type plasminogen activator receptor (uPAR) Biomarker Activity (AID 2282998). The note with it: BioMAP 3C HUVEC, uPAR biomarker ELISA; actives raise or lower the signal. The procedure, abridged:
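Endothelial primary cells of human umbilical vein origin received test chemical; 24 h later uPAR was assayed by ELISA. Fitting was bidirectional, DMSO as negative control.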

The nature of experiment [15]: BSK_3C_VCAM1: BioMAP Diversity Plus: 3C Assay for Vascular cell adhesion molecule 1 (VCAM1) Biomarker Activity (AID 2282999). The note with it: BioMAP 3C HUVEC, VCAM1 ELISA, cytokine-stimulated; actives raise or lower the signal. The procedure, abridged: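 Activity fitted in both directions relative to DMSO, with ELISA measurement of the surface marker on primary HUVEC (3C) at 24 h post-treatment; parallel SRB staining (0.1% SRB, TCA-fixed, 560 nm) flagged overt cytotoxicity.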

The nature of experiment [16]: BSK_4H_Eotaxin3: BioMAP Diversity Plus: 4H Assay for Eotaxin 3 Biomarker Activity (AID 2283000).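 Also: CCL26 protein level quantified by ELISA in parallel with SRB cytotoxicity check.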 The note with it: primary human endothelial cells (HUVEC); actives raise or lower the signal. The procedure, abridged: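 Endothelial primary cells (human umbilical vein) exposed to compound for 24 h. ELISA detection of Eotaxin-3.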
Read-out in experiment [17]: Intercellular Adhesion Molecule 1 (ICAM1), ICAM1 (gene 3383)
The experiment in a line: BSK_3C_ICAM1: BioMAP Diversity Plus: 3C Assay for Intercellular Adhesion Molecule 1 (ICAM1) Biomarker Activity (AID 2283003). The note with it: primary human endothelial cells (HUVEC); actives raise or lower the signal. Summed up:
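ELISA read-out of ICAM-1; HUVEC (primary human), 3C system, 24 h post-dosing; bidirectional fit vs DMSO baseline.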

The nature of experiment [18]: BSK_3C_Proliferation: Cell Proliferation Assessment in the BioMAP Diversity Plus: 3C Assay (AID 2283006).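 As to AC50: potency may reflect either rise or fall in cell number versus DMSO.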 The note with it: primary human endothelial cells (HUVEC). Summed up:
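HUVEC, sub-confluent; 48 h chemical exposure; 10% TCA fix, 0.1% SRB stain, A560 total protein. Gain or loss of signal fitted both directions vs DMSO control.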

For experiment [19], the target named is human RAR-related Orphan Receptor beta (RORb), RORB (gene 6096) (UniProt Q92753). The experiment in a line: ATG_RORb_TRANS: Attagene TRANS-FACTORIAL HepG2 Assay for human RAR-related Orphan Receptor beta (RORb) (AID 2283010; active = hit-call score of the fitted dose curve at least 0.9, where 1 is the maximum). Summed up: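 HepG2, transient MRTU transfection (GAL4-UAS reporters, exogenous NR-Gal4 chimeras); 24 h compound exposure; total RNA → RT-PCR → 6-FAM primer extension → HpaI digest → CE fluorescence. Positive direction vs DMSO baseline.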
Chain of human RAR-related Orphan Receptor beta (RORb), RORB (gene 6096) (Q92753 whole entry, looked up, the tested form may be a part): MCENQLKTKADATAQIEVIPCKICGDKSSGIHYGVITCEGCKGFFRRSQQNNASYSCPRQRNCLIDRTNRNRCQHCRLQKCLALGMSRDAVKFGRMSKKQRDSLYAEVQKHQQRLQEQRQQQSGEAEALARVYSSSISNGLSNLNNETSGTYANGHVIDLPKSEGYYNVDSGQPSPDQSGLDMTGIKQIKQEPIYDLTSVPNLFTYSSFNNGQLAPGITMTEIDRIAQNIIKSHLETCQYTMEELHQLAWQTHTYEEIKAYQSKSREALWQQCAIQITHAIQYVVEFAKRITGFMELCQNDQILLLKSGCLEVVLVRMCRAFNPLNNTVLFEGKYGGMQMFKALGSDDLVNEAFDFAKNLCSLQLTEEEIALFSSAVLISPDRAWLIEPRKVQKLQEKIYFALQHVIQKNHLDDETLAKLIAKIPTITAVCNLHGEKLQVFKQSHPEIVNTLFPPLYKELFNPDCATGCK

For experiment [20], the target named is human Peroxisome Proliferator-activated Receptor delta (PPARd), PPARD (gene 5467) (UniProt Q03181). The experiment in a line: ATG_PPARd_TRANS: Attagene TRANS-FACTORIAL HepG2 Assay for human Peroxisome Proliferator-activated Receptor delta (PPARd) (AID 2283002; active = hit-call score of the fitted dose curve at least 0.9, where 1 is the maximum). Summed up:
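Read-out is induced reporter mRNA, quantified by RT-PCR with fluorescent labelling and capillary electrophoresis after 24 h dosing. Cells are HepG2 transiently carrying multiple GAL4-UAS reporter units driven by exogenous NR-GAL4 chimeras; DMSO serves as baseline.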

Chain of Peroxisome proliferator-activated receptor gamma (Homo sapiens) (P37231 whole entry, looked up, the tested form may be a part): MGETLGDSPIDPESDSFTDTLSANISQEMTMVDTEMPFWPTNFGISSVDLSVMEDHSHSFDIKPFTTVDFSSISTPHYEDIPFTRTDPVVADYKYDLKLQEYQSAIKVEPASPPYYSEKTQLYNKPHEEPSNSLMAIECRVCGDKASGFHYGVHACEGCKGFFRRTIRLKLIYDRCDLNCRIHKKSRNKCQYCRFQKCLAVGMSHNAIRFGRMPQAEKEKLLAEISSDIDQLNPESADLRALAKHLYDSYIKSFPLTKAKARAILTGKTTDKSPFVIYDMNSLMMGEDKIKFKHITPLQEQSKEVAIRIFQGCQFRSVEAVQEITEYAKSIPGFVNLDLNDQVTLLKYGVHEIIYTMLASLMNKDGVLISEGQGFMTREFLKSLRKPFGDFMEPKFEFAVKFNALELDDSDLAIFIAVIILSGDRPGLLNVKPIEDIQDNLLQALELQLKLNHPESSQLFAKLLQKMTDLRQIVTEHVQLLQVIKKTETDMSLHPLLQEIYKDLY
Chain of Retinoic acid receptor RXR-alpha (Homo sapiens) (P19793 whole entry, looked up, the tested form may be a part): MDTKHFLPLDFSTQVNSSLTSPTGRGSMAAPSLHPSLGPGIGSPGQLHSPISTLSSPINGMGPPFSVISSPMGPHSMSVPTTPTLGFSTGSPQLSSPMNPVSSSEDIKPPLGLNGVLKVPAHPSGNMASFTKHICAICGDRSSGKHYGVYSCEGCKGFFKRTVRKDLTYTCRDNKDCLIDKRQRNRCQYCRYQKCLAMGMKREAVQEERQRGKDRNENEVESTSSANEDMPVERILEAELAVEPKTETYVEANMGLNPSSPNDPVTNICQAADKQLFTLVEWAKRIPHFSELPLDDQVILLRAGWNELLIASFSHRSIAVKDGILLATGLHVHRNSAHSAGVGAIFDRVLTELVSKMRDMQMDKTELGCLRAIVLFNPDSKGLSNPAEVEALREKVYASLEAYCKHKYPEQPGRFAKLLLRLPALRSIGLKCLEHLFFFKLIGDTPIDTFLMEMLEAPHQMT
Chain of Cellular tumor antigen p53 (Homo sapiens) (P04637 whole entry, looked up): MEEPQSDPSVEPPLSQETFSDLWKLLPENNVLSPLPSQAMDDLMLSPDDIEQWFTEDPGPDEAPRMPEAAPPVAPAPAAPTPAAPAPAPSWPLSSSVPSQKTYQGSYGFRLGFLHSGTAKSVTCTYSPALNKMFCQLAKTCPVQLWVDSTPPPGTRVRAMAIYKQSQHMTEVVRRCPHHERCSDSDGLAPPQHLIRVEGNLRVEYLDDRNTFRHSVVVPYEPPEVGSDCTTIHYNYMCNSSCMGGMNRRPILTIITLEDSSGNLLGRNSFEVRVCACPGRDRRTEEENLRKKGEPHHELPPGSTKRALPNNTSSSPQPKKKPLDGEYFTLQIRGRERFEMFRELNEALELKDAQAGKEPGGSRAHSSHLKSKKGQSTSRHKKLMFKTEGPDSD
Chain of Retinoic acid receptor alpha (Homo sapiens) (P10276 whole entry, looked up, the tested form may be a part): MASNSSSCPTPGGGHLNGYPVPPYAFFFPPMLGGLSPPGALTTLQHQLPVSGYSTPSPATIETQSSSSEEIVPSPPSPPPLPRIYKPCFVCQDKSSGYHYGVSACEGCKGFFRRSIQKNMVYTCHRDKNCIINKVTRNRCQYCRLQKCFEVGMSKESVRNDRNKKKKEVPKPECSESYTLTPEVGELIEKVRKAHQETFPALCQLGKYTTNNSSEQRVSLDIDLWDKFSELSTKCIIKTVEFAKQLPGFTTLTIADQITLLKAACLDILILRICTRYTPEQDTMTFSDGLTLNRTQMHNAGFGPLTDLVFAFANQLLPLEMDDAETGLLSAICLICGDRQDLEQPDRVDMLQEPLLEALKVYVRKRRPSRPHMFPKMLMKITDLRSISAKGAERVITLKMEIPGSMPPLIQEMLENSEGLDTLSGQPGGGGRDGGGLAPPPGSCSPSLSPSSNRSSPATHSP

As a reminder, the AC50 is the concentration giving half of the maximal activity seen. In the case of `C[C@]12CC[C@H](O)CC1=CC[C@@H]1[C@@H]2CC[C@]2(C)C(=O)CC[C@@H]12`, the call in experiment [1], in experiment [2], in experiment [3], in [4], in experiment [5] and in experiment [6] was inactive. Further, the compound was classed as inactive in experiment [7], in [9] and in experiment [10]. In addition, the AC50 in [8] is 27.5 µM (active).

For the compound `O=C(NCO)NCO`, the outcome in experiment [1], in [2], in experiment [3], in [4], in experiment [11] and in experiment [5] was inactive. For the same compound, the result in experiment [12] and in [10] was inactive.

Consider `O=Cc1cccc(Oc2ccccc2)c1`, for which the result in experiment [1], in experiment [2], in experiment [3], in [4], in [13] and in experiment [14] was inactive. For the same compound, the outcome in experiment [15], in experiment [16], in experiment [5], in [17], in experiment [18] and in experiment [7] was inactive. The result in experiment [8] and in experiment [19] was inactive.

Take `CCCCCCCCC(=O)NCc1ccc(O)c(OC)c1`: the call in [1], in experiment [2], in [4], in experiment [13], in experiment [14] and in experiment [15] was inactive. Moreover, the outcome in experiment [16], in experiment [5], in [20], in experiment [17], in experiment [8] and in experiment [9] was inactive. In addition, the concentration at half-maximal activity (AC50) is 38.3 µM (active) in experiment [3], 13.6 µM (active) in [18] and 27.3 µM (active) in experiment [7].

As to `NNC(=S)NN`, the result in experiment [1], in [2], in experiment [3], in [4], in experiment [11] and in experiment [7] was inactive. The outcome in [10] was inactive.

Regarding `CCOP(OCC)OCC`, the compound was called inactive in experiment [1], in experiment [2], in experiment [3], in [4], in experiment [11] and in [6]. Moreover, the compound was called inactive in experiment [8] and in experiment [12].

Consider `Cl/C=C\C[N+]12CN3CN(CN(C3)C1)C2`, for which the outcome in experiment [1], in experiment [4], in [7], in experiment [19] and in experiment [10] was inactive. The AC50 was 53.6 µM (active) in experiment [2], 160 µM (active) in [3] and 173 µM (active) in [11].
